Rows were chosen to be rich in hits. Some 12% of all compounds tested hit in one or more screens of this group.
BAZ2B inh: inhibitors of human BAZ2B bromodomain; Q9UIF8; AlphaScreen BAZ2B-H3K14Ac peptide displacement; Potency, µM (series often up to 114 µM), actives largely listed as inhibitors; hit rate 4.4% among 360,000; further: nearly all actives have a fitted effect of over 60% in size
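Complex of BAZ2B and biotin-H3K14Ac (50 nM apiece) forms over 30 min at RT, then faces library compounds up to 110 uM for another 30 min; AlphaScreen beads added, 20 min dark incubation, luminescence read.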
HP1b binding inh: blocks HP1-beta chromodomain binding to methylated histone tails; AlphaScreen HP1-beta / biotin-H3K9me3 peptide binding; Potency, µM (doses to about 114 µM), most hits filed as inhibitors; hit rate 0.56% among 390,000; P83916; further: nearly all actives have a fitted effect of over 70% in size
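HP1-beta protein (50 nM final) preincubated 30 min at room temperature with biotinylated H3(1-18)K9me3 peptide (50 nM) in PBS pH 7.4, 0.01% Tween-20, then compound added for 30 min. AlphaScreen streptavidin donor/nickel chelate acceptor beads (10 ug/mL final), 30 min dark, luminescence read.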
Sfp PPTase inh: inhibitors of Bacillus subtilis Sfp phosphopantetheinyl transferase; Q9F4F7; Biochemical Sfp PPTase activity, qHTS; Potency, µM, usual class: inhibitors; hit rate 3.5% among 310,000; AID 1490;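 further: the enzyme is Sfp with the accession as filed and its product quenches rhodamine fluorescence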
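Reaction rates are the 30-min fluorescence difference (ex 525, em 598 nm) in wells containing 15 nM Sfp, 5 uM rhodamine-CoA and 12.5 uM BHQ-2-YbbR at pH 7.6 with 10 mM MgCl2.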
L3MBTL1 inh: inhibitors of human L3MBTL1; Q9Y468; AlphaScreen L3MBTL1–H3K9me1 peptide binding; Potency, µM (highest dose often 57.1 µM), actives largely listed as inhibitors; hit rate 0.66% among 230,000; AID 485360; further: nearly all actives have a fitted effect of over 60% in size
Target sequence (Q9Y468 whole entry, looked up): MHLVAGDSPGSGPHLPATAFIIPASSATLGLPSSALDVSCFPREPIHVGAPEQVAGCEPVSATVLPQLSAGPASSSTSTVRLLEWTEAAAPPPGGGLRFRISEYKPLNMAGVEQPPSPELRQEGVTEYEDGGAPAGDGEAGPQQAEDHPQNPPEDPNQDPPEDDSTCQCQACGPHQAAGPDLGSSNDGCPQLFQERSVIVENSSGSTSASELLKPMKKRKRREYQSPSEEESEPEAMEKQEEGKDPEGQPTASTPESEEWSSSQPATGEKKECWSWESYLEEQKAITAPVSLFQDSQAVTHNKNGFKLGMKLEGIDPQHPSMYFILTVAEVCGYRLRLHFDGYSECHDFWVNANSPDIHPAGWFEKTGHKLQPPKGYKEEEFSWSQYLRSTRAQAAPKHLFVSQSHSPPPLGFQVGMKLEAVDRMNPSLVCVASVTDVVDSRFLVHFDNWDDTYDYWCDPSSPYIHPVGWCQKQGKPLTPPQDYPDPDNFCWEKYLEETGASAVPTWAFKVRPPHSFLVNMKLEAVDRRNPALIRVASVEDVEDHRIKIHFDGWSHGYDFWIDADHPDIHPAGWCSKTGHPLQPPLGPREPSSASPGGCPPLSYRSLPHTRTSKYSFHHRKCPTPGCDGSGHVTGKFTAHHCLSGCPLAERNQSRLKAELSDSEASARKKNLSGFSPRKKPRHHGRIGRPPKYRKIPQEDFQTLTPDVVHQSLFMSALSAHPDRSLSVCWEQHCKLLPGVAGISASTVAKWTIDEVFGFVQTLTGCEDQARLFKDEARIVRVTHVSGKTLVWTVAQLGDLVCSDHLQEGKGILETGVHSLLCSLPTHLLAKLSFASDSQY
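Displacement of a biotinylated histone H3(1-15) peptide monomethylated at Lys9 (75 nM) from L3MBTL1 (50 nM) was measured by AlphaScreen after a 30 min room-temperature compound incubation; cefsulodin titration served as intraplate control.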
JMJD2A Tudor: JMJD2A Tudor domain (human) inhibition; AID 504339; O75164; AlphaScreen JMJD2A-Tudor / H3K4me3 peptide binding; Potency, µM (doses to about 114 µM), hits mostly inhibitors; hit rate 4.4% among 390,000; further: nearly all actives have a fitted effect of over 50% in size
G9a block: G9a (human) methyltransferase inhibition; G9a H3K9 monomethylation, AlphaScreen, 2 h; Potency, µM (doses to about 102 µM), hits mostly inhibitors; hit rate 8.8% among 350,000; AID 504332; further: nearly all actives have a fitted effect of over 75% in size
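Step 1: enzyme (final 20 nM) with compound, 15 min RT. Step 2: substrate peptide 500 nM and SAM 20 uM, 2 h RT. Step 3: anti-H3K9me1 antibody and AlphaScreen beads, 10 min, then plate read.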
Each line names hits and unclear results; the compound was inactive in the other large screens. The call rests on the fitted dose curve; in most records, active means well fitted curve in the direction sought with a large enough effect; inconclusive means small, poorly fitted or top-dose-only effect, or another doubt; inactive means no such curve, though single readings can be large; an effect the other way counts as inactive or inconclusive.

CC(C)(C)c1ccc(C(=O)NC(=S)NNC(=O)COc2ccccc2)cc1	BAZ2B inh inconclusive, JMJD2A Tudor inconclusive, G9a block 25µM (no result: L3MBTL1 inh)
CCOc1ccccc1NC(=O)c1c(NC(=O)C(C)Oc2ccc(Cl)cc2)sc2c1CCCCC2 (stereo not given)	none (no result: Sfp PPTase inh, L3MBTL1 inh)
Clc1cccc(N/N=C(\Cc2nc3ccccc3[nH]2)c2ccccc2)c1	JMJD2A Tudor inconclusive, G9a block 25µM
CC(=O)Nc1ccc(C(=O)CSc2nnc(-c3ccc(O)cc3)n2CC2CCCO2)cc1 (stereo not given)	Sfp PPTase inh inconclusive, JMJD2A Tudor 79.4µM, G9a block 20µM
Cc1nc(-c2ccc(Cl)cc2)sc1CCNC(=O)c1ccco1	none (no result: Sfp PPTase inh, L3MBTL1 inh)
CCc1nc2ccc(C(=O)NCCc3ccc(SC)cc3)cc2nc1CC	none (no result: Sfp PPTase inh, L3MBTL1 inh)
O=C(/C=C/c1ccccc1O)c1ccccc1	none (no result: BAZ2B inh, Sfp PPTase inh, L3MBTL1 inh, G9a block)
COCc1cc(=O)n2[nH]c(N)nc2n1	BAZ2B inh 50µM (no result: L3MBTL1 inh, G9a block)
O=c1c2ccccc2nc2sc3ccccc3n12	none
O=C(CCS(=O)(=O)c1ccccc1)Nc1nc2cc3c(cc2s1)OCCO3	BAZ2B inh 79µM, G9a block inconclusive (no result: L3MBTL1 inh)
O=C(/C=C/c1cccc(F)c1)Nc1ccc(S(=O)(=O)Nc2ncccn2)cc1	none
COc1ccc(NC(=O)Cn2cc(C(=O)c3ccc(C)c(C)c3)c(=O)c3cc(OC)ccc32)cc1	none (no result: Sfp PPTase inh, L3MBTL1 inh)
CN1CCN(c2ccc(-c3nc(-c4ccccc4)no3)cc2[N+](=O)[O-])CC1	BAZ2B inh inconclusive (no result: Sfp PPTase inh, L3MBTL1 inh)
CCc1ccc(OCCCCCn2ccnc2)cc1	BAZ2B inh 50.1µM, HP1b binding inh 56.2µM, JMJD2A Tudor 2.51µM, G9a block 10µM
COc1ccc(-c2nnc3n2N=C(c2ccccc2OC)CS3)cc1	none (no result: BAZ2B inh, HP1b binding inh, L3MBTL1 inh, G9a block)
O=C(C1CCN(S(=O)(=O)Cc2ccccc2)CC1)N1CCN(c2ccc(F)cc2)CC1	none (no result: Sfp PPTase inh, L3MBTL1 inh)
CC(=O)N1CCCc2cc(S(=O)(=O)N(C)CC(=O)Nc3ccc(C(C)C)cc3)ccc21	none (no result: Sfp PPTase inh, L3MBTL1 inh)
Cc1cc(=O)[nH]c(N/N=C2/CCCC/C2=C\c2ccccc2)n1	G9a block 44.7µM
CC(C)CN(C(=O)CN1CCN(c2ccc(O)cc2)CC1)c1c(N)n(CC(C)C)c(=O)[nH]c1=O	HP1b binding inh 50.1µM, Sfp PPTase inh 25.1µM, JMJD2A Tudor inconclusive, G9a block inconclusive
Cc1cccc(C)c1NC(=O)CSc1nnc(NC(=O)c2ccccc2C(=O)O)s1	G9a block 50µM
Cc1ccc(C)c(NC(=S)N2CCN(c3cccc(C(F)(F)F)c3)CC2)c1	none
C=CCOc1ccc(CNn2cn[nH]c2=S)cc1	JMJD2A Tudor 31.6µM, G9a block 20µM
COc1ccc(N2CCN(C(=O)c3ccc(CS(=O)c4cccc(C)c4)o3)CC2)cc1 (stereo not given)	BAZ2B inh inconclusive, G9a block 56.2µM (no result: L3MBTL1 inh)
CC(C)(C)NC(=O)C(=O)NN=C1CCCCCCCCCCC1	Sfp PPTase inh 79.4µM (no result: L3MBTL1 inh)
CCC(=O)Nc1cccc(C2=NOC3(C2)C[C@@H](C(N)=O)N(C(=O)CC)C3)c1 (stereo not given in full)	none (no result: L3MBTL1 inh)
COc1ccccc1-n1c(=S)[nH]c2c(sc(=S)n2-c2ccccc2C)c1=O	HP1b binding inh inconclusive, JMJD2A Tudor 79µM, G9a block inconclusive (no result: L3MBTL1 inh)
C/C=C/C(=O)N1CC2(CC(c3cccc(NC(=O)/C(C)=C/C)c3)=NO2)C[C@H]1C(N)=O (stereo not given in full)	none (no result: L3MBTL1 inh)
CCCCCCCCCCN1CCOCCOCCN(CCCCCCCCCC)CCOCCOCC1	none (no result: BAZ2B inh, HP1b binding inh, L3MBTL1 inh, JMJD2A Tudor, G9a block)
CCCc1sc(N)nc1-c1ccc(C)cc1	BAZ2B inh inconclusive, JMJD2A Tudor inconclusive, G9a block 56µM
C=CCSc1nnc(NC(=O)C2=COCCO2)s1	G9a block 35.5µM (no result: Sfp PPTase inh)
CCc1ccccc1NC(=O)c1cc(-c2ccc(OC)cc2)on1	none (no result: L3MBTL1 inh)
CCn1c(C)nc2cc(C(=O)N/N=C/c3ccccc3)ccc21	none
C/C=C\C=C\C(=O)N1CC2(CC(c3cccc(NC(=O)CC)c3)=NO2)C[C@H]1C(N)=O (stereo not given in full)	Sfp PPTase inh 35.5µM, G9a block inconclusive (no result: L3MBTL1 inh)
COc1cc(/C=N/NC(=O)Nc2ccccc2)ccc1OC(C)=O	none
CCc1nc2ccc(Cc3ccc4nc(CC)[nH]c4c3)cc2[nH]1	G9a block 45µM (no result: L3MBTL1 inh)
O=C(N/N=C/c1cc(Cl)cc([N+](=O)[O-])c1O)c1cc(-c2ccccn2)nc2ccccc12	BAZ2B inh inconclusive, HP1b binding inh inconclusive, JMJD2A Tudor 45µM (no result: L3MBTL1 inh)
O=C(Nc1nc2cc3c(cc2s1)OCCO3)c1cccs1	none
CCOC(=O)C1=C(Cc2ccc(OC)cc2)C(=O)c2ccccc2C1=O	BAZ2B inh 22µM, HP1b binding inh 18µM, Sfp PPTase inh 10µM, JMJD2A Tudor 40µM, G9a block 2.8µM (no result: L3MBTL1 inh)
CCn1c(C)nc2cc(C(=O)NNC(=S)NC(=O)c3ccccc3)ccc21	G9a block 17.8µM
CCc1ccc2c(c1)N(C[C@H](C)CN(C)C)c1ccccc1S2	G9a block 18µM (no result: BAZ2B inh, HP1b binding inh, L3MBTL1 inh, JMJD2A Tudor)

Screening data from PubChem.
